From PubChem BioAssay
14-3-3 Bad PPI: inhibitors of 14-3-3 zeta/Bad binding, primary screen, biochemical, TR-FRET, bovine 14-3-3 zeta | inhibition, % at 21.7 µM | 0.71% of 220,000 active | TR-FRET 14-3-3zeta/Dy647-pBad peptide displacement, 1 h | 14-3-3 protein zeta/delta (Bos taurus), P63103;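 active means inhibition above about 70%, limit read from the data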
Target sequence (P63103 whole entry, looked up): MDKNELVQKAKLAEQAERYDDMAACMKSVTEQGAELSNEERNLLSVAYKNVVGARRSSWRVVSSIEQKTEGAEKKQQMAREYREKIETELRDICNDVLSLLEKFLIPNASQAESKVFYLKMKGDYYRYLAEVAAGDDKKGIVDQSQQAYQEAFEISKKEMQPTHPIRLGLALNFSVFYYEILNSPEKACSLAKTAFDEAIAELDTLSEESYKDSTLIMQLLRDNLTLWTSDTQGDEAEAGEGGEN
Arbovirus inh: antivirals against arbovirus infection, primary screen, cell-based, full library, 10K replicate subset | inhibition, % at 10 µM | 0.37% of 200,000 active | arbovirus infection cell-based antiviral screen; in the data active means inhibition above about 30%
Mcl1 Bid PPI: Mcl-1/Bid binding inhibitors, primary screen, biochemical, TR-FRET, 1536-well; inhibition, % at 21.7 µM; TR-FRET Mcl-1/Bid-Dy647 peptide binding; 0.97% of 220,000 active; Induced myeloid leukemia cell differentiation protein Mcl-1 (Homo sapiens), Q07820;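 active means compounds that cut the binding signal by more than half at the single screening dose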;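 further: His-tagged Mcl-1 with europium anti-His antibody binding Bid BH3 peptide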
Target sequence (Q07820 whole entry, looked up): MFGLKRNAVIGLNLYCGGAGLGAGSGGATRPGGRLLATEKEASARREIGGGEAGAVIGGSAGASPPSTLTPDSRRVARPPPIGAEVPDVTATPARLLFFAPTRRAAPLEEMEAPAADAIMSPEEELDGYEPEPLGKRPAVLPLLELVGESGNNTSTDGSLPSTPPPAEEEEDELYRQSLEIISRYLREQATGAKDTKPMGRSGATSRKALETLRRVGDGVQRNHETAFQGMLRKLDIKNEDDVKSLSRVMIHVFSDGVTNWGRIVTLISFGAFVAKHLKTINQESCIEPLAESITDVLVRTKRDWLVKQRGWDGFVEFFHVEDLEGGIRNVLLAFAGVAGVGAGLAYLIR
Mcl-1 Bim block: inhibitors of Bim peptide binding to Mcl-1, primary screen, biochemical, bead-based flow cytometry, multiplex; Induced myeloid leukemia cell differentiation protein Mcl-1 (Homo sapiens), Q07820; Bim peptide-Mcl-1 binding; inhibition, % at 10 µM; 0.1% of 190,000 active; AID 1009, 2008; in the data active means inhibition above about 40%
Mcl1 Noxa PPI: Mcl-1/Noxa binding inhibitors, primary screen, biochemical, TR-FRET, 1536-well; 1.5% of 220,000 active; AID 1022, 2008; TR-FRET Mcl-1/Noxa peptide binding, 2 h; inhibition, % at 21.7 µM;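 active means compounds that cut the protein-peptide binding signal by more than 50% relative to plate controls in a single-dose test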;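 further: His-tagged Mcl-1 with rhodamine Noxa BH3 peptide and terbium anti-His antibody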
Numbers stand for hits; . = inactive; / = not tested or not shown; + = active, no number; [ ] = dose if it differs, or a comment. The list is not random: actives were taken first. Their share in the collection is about 3%.

SMILES	14-3-3 Bad PPI	Arbovirus inh	Mcl1 Bid PPI	Mcl-1 Bim block	Mcl1 Noxa PPI
COc1cccc(N=Nc2c(N)[nH]n3c(=O)cc(-c4ccccc4)nc23)c1	.	.	56.1	.	.
COc1ccc(-c2nc(-c3ccc(Br)o3)no2)cc1OC	.	.	56	.	.
COc1ccc(C(=O)/C=C/C(=O)N(CC(=O)NC2CCCCC2)CC2CCCO2)c(O)c1 (centres undefined)	.	.	.	.	68
O=C(NCC1COc2ccccc2O1)C1CCN(S(=O)(=O)c2cccc3nsnc23)CC1 (centres undefined)	84.7	.	.	.	.
Cc1ccc(C(=O)NC2CCS(=O)(=O)C2)cc1S(=O)(=O)N1CCCCCC1 (centres undefined)	.	.	.	.	.
COc1ccccc1-c1cc(-c2cc(Cl)ccc2O)n[nH]1	.	.	.	.	.
CC(CSc1nnnn1-c1ccccc1)Cn1c(N2CCN(C)CC2)nc2c1c(=O)[nH]c(=O)n2C (centres undefined)	.	.	.	.	51.8
Cc1ccc(S(=O)(=O)n2cnc3cc([N+](=O)[O-])ccc32)cc1C	71	.	.	.	.
O=C(CSc1nnnn1-c1ccccc1)CC(=O)Nc1ccc(Cl)cc1	.	.	.	.	.
O=C(COC(=O)c1cccnc1Nc1cccc(C(F)(F)F)c1)NC1CCS(=O)(=O)C1 (centres undefined)	.	.	.	.	.
COc1cccc(-c2c3c([nH]c(=O)c2C#N)CCc2cc(OC)ccc2-3)c1	.	/	.	/	.
CCc1ccc(C(=O)COC(=O)C(CCSC)NC(=O)c2ccccc2)cc1 (centres undefined)	.	.	.	.	.
CS(=O)(=O)N1CCC(C(=O)Nc2cccc([N+](=O)[O-])c2)CC1	.	.	.	.	.
Cc1cc(OCCCn2ccnc2)cc(C(C)C)c1	.	.	.	.	.
O=S(=O)(c1ccc2nc(Cc3ccccc3)[nH]c2c1)N1CCOCC1	88	.	.	.	.
Cc1nn(-c2cc(N3CCCCC3)ccc2N)c(=O)c2ccccc12	.	.	.	.	.
N#Cc1c2nc3ccccc3nc2n2cc(NC(=O)c3ccc(F)cc3)ccc12	78[fluorescence artefact?]	.	86	.	111
CC1CCN(c2ccc(NC(=O)Cc3ccccc3)cc2)CC1	.	.	.	.	87
O=C(CS(=O)(=O)Cc1ccccc1)Nc1nc2ccccc2s1	.	47.8	.	.	.
COP1(=O)C=C[C@H](N(Cc2ccccc2)S(=O)(=O)c2ccccc2[N+](=O)[O-])[C@@H](C)O1 (some centres undefined)	.	/	.	/	.
O=C(Nc1sc2c(c1C(=O)O)CCCCC2)c1ccccc1	.	68.8	.	.	.
c1cncc(-c2nn3c(Cn4nnc5ccccc54)nnc3s2)c1	.	.	.	.	.
O=C(Nc1nc(-c2ccncc2)cs1)c1ccco1	.	.	.	.	93.9
O=C(Nc1sc2c(c1C(=O)O)CCC2)c1ccc(F)cc1	.	42.1	.	.	.
O=C(Nc1ccc2oc(-c3cccnc3)nc2c1)c1ccc(Br)o1	.	.	52.2	.	.
SMILES	14-3-3 Bad PPI	Arbovirus inh	Mcl1 Bid PPI	Mcl-1 Bim block	Mcl1 Noxa PPI
COC(=O)/C(=N\Nc1ccccc1)Sc1nnc(-c2ccc(OC)cc2)n1C	.	.	.	.	.
Cc1cc(NS(=O)(=O)c2ccc(Nc3nc(-c4sc(NC(=O)c5ccccc5)nc4C)cs3)cc2)no1	.	.	.	.	116.5
Oc1ccccc1NCC(O)Cn1ccc2ccccc21 (centres undefined)	.	.	.	.	74
O=c1oc2cc(O)ccc2c2oc3cc(O)ccc3c12	.	.	.	.	55
COc1ccc(OC)c(S(=O)(=O)Nc2ccc(O)c3ccccc23)c1	.	.	.	.	50.5
CN(C)C(=O)/C(C#N)=C\c1cc(Br)c(Sc2ccc(Cl)cc2)o1	.	.	99.6	.	.
O=C(NCCCN1CCOCC1)c1cccnc1	.	.	.	.	.
COC(=O)c1ccccc1NC(=O)CN1CCC(NC(=O)c2ccc(C)cc2)CC1	.	55	.	.	.
CCOc1ccc(C2C=C(c3ccc(C)cc3)Nc3ncnn32)cc1 (centres undefined)	.	32.3	.	.	.
CCOC(=O)C1CCN(c2c(NCCCN3CCN(Cc4ccccc4)CC3)c(=O)c2=O)CC1	.	.	52	.	.
O=C(/C=C\c1ccco1)c1ccc(NC(=O)c2ccco2)cc1	.	.	.	.	76
O=C(OCc1cc(=O)n2c(n1)sc1ccccc12)c1cccc(O)c1	.	.	.	.	66.8
COc1ccc(C(=O)NN2CC(O)=C(c3nc4ccccc4n3C)C2=N)cc1OC	.	.	.	.	.
COC(=O)c1cc(Nc2cc(C)c3ccc(O)cc3n2)cc(C(=O)OC)c1	.	/	.	/	.
C=CCSc1nnc(NC(=O)CSc2nc3ccccc3o2)s1	.	36	.	.	.
CCOc1cc(/C=C(\C#N)C(N)=O)ccc1OCc1c(C)no[n+]1[O-]	.	.	.	.	.
OC(CNCc1ccccc1Cl)C(F)(F)F (centres undefined)	82.4	.	.	.	.
CCCC1=NN(C(=O)C(=O)Nc2ccc(Br)cc2)C(O)(C(F)(F)F)C1 (centres undefined)	.	.	.	.	.
COc1ccc(/C=N/n2c(=O)[nH]c3c([nH]c4ccc(Cl)cc43)c2=O)cc1CN1CCCCC1	.	/	.	/	.
CC(C)CNC(=S)N1CCN(C)CC1	81	.	.	.	.
CCC(C)C(NC(=O)C1CCC(C)CC1)C(=O)NC1CCN(Cc2ccccc2)CC1 (centres undefined)	.	.	.	.	.
COc1cc(/C=C2/SC(=Nc3ccc(O)cc3)NC2=O)cc(OC)c1O	.	.	.	.	50.6
CCOc1ccccc1NC(=O)CCn1cccc1	.	.	.	.	.
CN(C)c1ccc(NC(=O)c2sc(SCC(=O)Nc3ccc(Br)cc3)nc2N)cc1	.	.	.	.	.
Cc1cc(C)cc(NC(=O)Nc2ccc(N3CCCCC3)cc2)c1	.	/	.	/	.
SMILES	14-3-3 Bad PPI	Arbovirus inh	Mcl1 Bid PPI	Mcl-1 Bim block	Mcl1 Noxa PPI
O=C(NN=C1C2CC3CC1CC(Cl)(C3)C2)c1ccccn1	.	.	.	.	67
CC1=NN(c2nc(-c3ccc(C)cc3)cs2)C(=O)C1N=Nc1cccc(C)c1 (centres undefined)	.	.	.	.	.
O=C(CCNc1ccc(Cl)cc1)c1cccs1	.	.	.	.	.
COc1cccc(C2C3=C(N=c4s/c(=C\c5ccc(O)cc5)c(=O)n42)c2ccccc2CC3)c1OC (centres undefined)	.	.	.	.	.
O=C(Nc1cccnc1)c1cc2c(ccc3ccccc32)o1	77	.	.	.	.
CCOC(=O)c1c(NC(=O)c2ccccc2N(C)S(=O)(=O)c2ccccc2)sc2c1CCCC2	.	.	.	53.0	.
C=C(C)C(=O)Nc1cccc(C2=NOC3(C2)C[C@@H](C(N)=O)N(C(=O)CC(c2ccccc2)c2ccccc2)C3)c1 (some centres undefined)	.	/	.	/	56
O=C1OC(/C=C/c2ccc(Cl)cc2)=NC/1=C/c1ccco1	.	.	.	.	.
